# Results from PubChem BioAssay AID485364 (National Center for Advancing Translational Sciences (NCATS), 2010).
# Out of some 360,000 compounds screened, about 11,000 (3.1%) were called active. Not shown: some 4% with an inconclusive outcome. This is one part of a sample in which actives are shown more often than they occur. Values without a mark were called inactive. The call rests on the fitted dose curve; in most records, active means well fitted inhibition curve with a large enough effect; inconclusive means small, poorly fitted or top-dose-only effect; inactive means no such curve, though single readings can be large or run the other way.
# Target: Schistosoma mansoni thioredoxin glutathione reductase (TGR) (UniProt Q962Y6)
# Assay: qHTS Assay for the Inhibitors of Schistosoma Mansoni Peroxiredoxins; further: nearly all actives have a fitted effect of over 60% in size
# Conditions: purified TGR, DTNB reduction, TNB absorbance 405 nm; series mostly up to 114 µM; activity change, negative = inhibition: at the top concentration
# Outline: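 Kinetic colorimetric format: TGR-catalysed, NADPH-driven DTNB reduction monitored via TNB absorbance. Enzyme dispensed at 20 nM; compound exposure 15 min at room temperature before reaction start.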
# On the % scale 0 is the no-effect control and ±100 the full control effect; potency means the concentration at half of the fitted maximal effect.
Compound,"activity change, negative = inhibition",Potency
COc1ccccc1CN1CCNC(=O)C1CC(=O)N(C)CC1CCOCC1 (stereo not given),–,50.1 µM (active)
CCOc1cc(C(=O)Nc2nnc3n2CCS3)cc(OCC)c1OCC,8.04%,–
Cc1nn(CC(=O)O)c(=O)c2cc3cc(F)ccc3n12,4.83%,–
Cc1ccc(-n2ncc3c(=O)[nH]cnc32)c(C)c1,0%,–
Cn1c(SCC(=O)N2CCCC2)nnc1-c1cccs1,-6%,–
COC(=O)c1cc(S(=O)(=O)N2CCN(c3cc(Cl)ccc3C)CC2)c[nH]1,2.69%,–
O=C(O)CN(Cc1ccco1)S(=O)(=O)c1ccccc1,-3.68% [at 11.4 µM],–
COc1cc2[nH]c(=O)n(Cc3ccc(C(=O)NCc4ccc(C)cc4)cc3)c(=O)c2cc1OC,1.94%,–
Cc1ccc(S(=O)(=O)N2CCN(S(=O)(=O)N3CCOCC3)CC2)cc1,0.025%,–
Cc1c(C(=O)N(C)C)sc2c1c(=O)n(-c1ccc(F)cc1)c(=O)n2CC(=O)N(C)c1ccccc1,9.3%,–
Cc1cccc(Cn2c(CN3CCC(C(=O)NCc4ccccc4Cl)CC3)cc3ccccc32)c1,11.6%,–
Brc1cccc(-c2nnn3c2nc(NC2CCCCC2)c2ccccc23)c1,37%,–
COc1ccc(NC(=O)c2sc3nc(-c4cc5cccc(OC)c5oc4=O)[nH]c(=O)c3c2C)cc1,0.376%,–
CCN(Cc1ccccc1)C(=O)c1cn(-c2cccc(OC)c2)c(=O)c2ccccc12,-14.9%,–
CCS(=O)(=O)N1CCc2cc(C(=O)NCc3ccc(C)cc3)ccc21,0.0863%,–
Cn1c(=O)c([N+](=O)[O-])c(Oc2ccccc2)c2ccccc21,–,2.82 µM (active)
CCOc1ccc(N(Cc2ccccc2)C(=O)c2nc(S(C)(=O)=O)ncc2Cl)cc1,–,8.91 µM (active)
COc1ccc2c(c1)C=C(C(=O)NCc1cc(Br)ccc1OC)CO2,-6.94%,–
CC(=O)N1CC(C)c2scc(C)[n+]2-c2ccccc21 (stereo not given),–,1.58 µM (active)
Cc1ccc(C)c(CN2C(=O)c3ccccc3S(=O)c3ccc(C(=O)N4CCOCC4)cc32)c1 (stereo not given),-17.2%,–
CCc1ccc(NC(=O)CN2CCSc3ccc(S(=O)(=O)N4CCCC4)cc32)cc1,6.65%,–
COc1cccc(S(=O)(=O)NCc2ccc(C(=O)NCc3ccccn3)cc2)c1,-21.9%,–
O=C1N[C@@H](Cc2ccccc2)C(=O)N2[C@H]1C[C@]1(Br)c3ccccc3N(S(=O)(=O)c3ccccc3)[C@H]21,–,22.4 µM (active)
CCc1ccccc1NC(=O)CSc1nc(C)c(C(=O)Nc2ccccc2)c(-c2ccc(Cl)cc2)c1C#N,-0.637%,–
CC(C)C(=O)NC(=S)Nc1ccccc1F,-28.6%,–

Compound,"activity change, negative = inhibition",Potency
CCCC(=O)Nc1cc(C(=O)NCc2ccc(OC)cc2)ccc1S(=O)(=O)c1ccc(Cl)cc1,10.6%,–
CCc1ccc(S(=O)(=O)n2ccnc2)cc1,7.8%,–
c1ccc(C2c3[nH]c4ccccc4c3CCN2Cc2cccn2-c2cccnc2)nc1 (stereo not given),–,15.8 µM (active)
COc1cn(CC(=O)Nc2cccc(C)c2C)c(CN2CCCCC2)cc1=O,18.7%,–
Cc1ccc(CC2CC(=O)N(c3ccc4c(c3)OCCO4)C2=O)cc1 (stereo not given),0%,–
Cc1ccc(CNC(=O)CCc2c(C)nn(-c3ccc(N4CCCC4)nn3)c2C)cc1,2.15%,–
Cc1cc(C)c2c(n1)nn1c(-n3ccnc3)cc(C)nc21,–,35.5 µM (active)
CCOc1cccc(-c2nn3c(-c4ccccn4)nnc3s2)c1,0%,–
Cc1cc(Cl)ccc1N1C(=O)CC(SCCC(=O)O)C1=O (stereo not given),–,39.8 µM (active)
CCOc1ccc(CN2CCN(Cc3c[nH]c4ccccc34)CC2)cc1,-18.3%,–
COc1ccc(CNC(=O)c2cc3c(s2)-c2ccccc2OC3)cc1,0.527%,–
COc1ccc(N(C)C(=O)C2CCN(S(=O)(=O)c3cc(Br)cc4c3N(C(C)=O)CC4)CC2)cc1,4.51%,–
O=C(COc1ccc(Cl)cc1)N(Cc1ccco1)Cc1ccco1,-16%,–
Cc1ccc(NC(=O)c2oc3ccccc3c2NC(=O)Cc2cccs2)cc1,-1.38%,–
Cc1ccc(CCNC(=O)c2ccc3c(c2)nc2n3CCC(C)C2)cc1 (stereo not given),-6.81%,–
Cc1ccc(C(=O)N/N=C\c2cc(Br)c(Br)o2)cn1,–,22.4 µM (active)
COc1ccc(S(=O)(=O)NCc2cccn2Cc2cccc(C)c2)cc1,-10.6%,–
CCCCC12CN3CC(C)(CN(C1)C3c1ccc(O)c(OC)c1)C2=O (stereo not given),-4.55%,–
O=C(NC1CCCCC1)c1ccc(Cn2c(SCc3ccccc3)nc3cccnc32)cc1,3.32%,–
Cc1ccc(S(=O)(=O)N2CCC(C(=O)OCC(=O)N3CC(=O)Nc4ccccc43)CC2)cc1,5.68%,–
Cc1cccn2c(=O)c(C=O)c(Nc3ccc(S(N)(=O)=O)cc3)nc12,1.12%,–
COc1ccc(C2C=C(c3ccc(Br)cc3)Nc3nc(NS(C)(=O)=O)nn32)cc1 (stereo not given),–,22.4 µM (active)
CC(C)c1ccc(C2CC(=O)N3CN(C4CCCCC4)CSC3=C2C#N)cc1 (stereo not given),–,6.31 µM (active)
Cc1cc2c(cc3c(SCc4nc(-c5ccccc5)oc4C)nnc(C)n32)o1,1.33%,–
O=S(=O)(NCCCN1CCOCC1)c1ccc(F)c(Cl)c1,-19.4%,–
